Test results: PubChem BioAssay (NCI)
The panel holds about 83,000 compounds, 20% with a hit somewhere; the sample as a whole holds those more often.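 Method: cells in 96-well plates; compound added at one concentration; 48 h incubation; percent growth measured; values under 10 scored active.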 A number with no mark means an inactive call. Calls of active or inactive are those of the source.

Key:
Assay in all cases: NCI-60 one-dose screen, 48 h (100 = growth as untreated, 0 = no growth, -100 = all killed)
Details in all cases: 10 µM unless noted
NCI-H23 lung = tested on: NCI-H23 lung
NCI-H226 lung = tested on: NCI-H226 lung
NCI-H322M lung = tested on: NCI-H322M lung
HOP-62 NSCLC = tested on: HOP-62 NSCLC
NCI-H460 lung = tested on: NCI-H460 lung
HOP-92 NSCLC = tested on: HOP-92 NSCLC
NCI-H522 lung = tested on: NCI-H522 lung
A549/ATCC NSCLC = tested on: A549/ATCC NSCLC
786-0 renal = tested on: 786-0 renal
COLO 205 colon = tested on: COLO 205 colon

Structure (SMILES)	growth (NCI-H23 lung)	growth (NCI-H226 lung)	growth (NCI-H322M lung)	growth (HOP-62 NSCLC)	growth (NCI-H460 lung)	growth (HOP-92 NSCLC)	growth (NCI-H522 lung)	growth (A549/ATCC NSCLC)	growth (786-0 renal)	growth (COLO 205 colon)
NNC(=O)c1ccccc1N	101%	114%	118%	90.6%	118%	86.4%	130%	120%	96.9%	133%
Cc1ccc(S(N)(=O)=O)cc1Cl	111%	105%	121%	110%	113%	101%	98.6%	92.9%	100%	104%
O=Cc1c(O)c2ccccc2[nH]c1=O	97.8%	88.6%	112%	102%	103%	110%	94.8%	90.1%	104%	108%
CCOC(=O)c1cc(Cl)c(O)c(Cl)c1	103%	103%	117%	106%	108%	109%	103%	100%	107%	99.6%
Cc1[nH]c(=S)[nH]c(=O)c1C	101%	99.7%	114%	107%	109%	125%	95.4%	94.3%	106%	115%
Cc1cc(C)cc(OCC(=O)O)c1	97%	91.4%	95.9%	95.5%	110%	109%	93.7%	104%	98.2%	119%
c1ccc2c(NCCCN3CCN(CCCNc4c5ccccc5nc5ccccc45)CC3)c3ccccc3nc2c1	-86.2% [100 µM] (active)	-26.2% [100 µM] (active)	-33.2% [100 µM] (active)	-32.5% [100 µM] (active)	-19.5% [100 µM] (active)	-26.4% [100 µM] (active)	-72.1% [100 µM] (active)	-24.8% [100 µM] (active)	-28.5% [100 µM] (active)	-52.6% [100 µM] (active)
CC(C)C1CCC(C)C(O)C1 (stereo not given)	110%	102%	105%	95.3%	108%	102%	92.8%	88.7%	105%	111%
Cc1ccc(C)c(CN(C)C)c1O	102%	97.6%	108%	97.4%	102%	88.1%	111%	106%	107%	113%
Nc1ccn(C2CC(N)C(CO)O2)c(=O)n1 (stereo not given)	80.1%	85.1%	96.6%	69.1%	34.5%	95.7%	77.9%	75.6%	94.1%	97.7%
C#CC(O)c1ccccc1 (stereo not given)	106%	99.7%	104%	108%	104%	85.9%	102%	101%	95.6%	108%
Cc1ccc(NCN2C(=O)c3ccccc3C2=O)c(C)n1	112%	103%	103%	110%	111%	102%	112%	107%	95.8%	112%
N#Cc1ccc(OC(=O)Nc2cc(Cl)cc(Cl)c2)cc1	-10.3% [100 µM] (active)	1.99% [100 µM] (active)	-3.43% [100 µM] (active)	-13.7% [100 µM] (active)	0.999% [100 µM] (active)	-35.9% [100 µM] (active)	-31.1% [100 µM] (active)	4.72% [100 µM] (active)	9.34% [100 µM] (active)	-85.9% [100 µM] (active)
Nc1ncnc2c1ncn2C1OC(CO)C2OC21 (stereo not given)	107%	93.8%	118%	96.6%	109%	102%	94.6%	102%	108%	107%
Nc1c(O)c(S(=O)(=O)O)c(O)c2c1C(=O)c1ccccc1C2=O	21.5%	41.2%	39%	42.6%	8.34% (active)	14.4%	7.56% (active)	19%	59.6%	6.29% (active)
CC(=O)NNC(=S)/N=C\C(C(=O)c1ccccc1)=C(/O)c1ccccc1	90.1%	96.2%	94.1%	88.2%	110%	100%	86.3%	87.3%	99.8%	108%
Cc1onc(-c2ccccc2Cl)c1C(=O)Cl	114%	110%	101%	86.5%	103%	77%	108%	96.9%	101%	108%
O=Cc1ccc(F)cc1	105%	94.7%	90.6%	108%	93.9%	103%	97.8%	108%	102%	111%
N#C/C(=C\NC(=S)N=Nc1c(O)[nH]c2ccccc12)c1nc2ccccc2s1	94.7%	77.6%	101%	95.4%	97.4%	83.8%	82.9%	90.3%	94.8%	106%
O=C(NCCc1ccccc1)/C(=C\c1ccc(Cl)cc1Cl)NC(=O)c1ccccc1	91.2%	101%	101%	98.7%	97.1%	80.5%	90%	101%	107%	92.9%

Structure (SMILES)	growth (NCI-H23 lung)	growth (NCI-H226 lung)	growth (NCI-H322M lung)	growth (HOP-62 NSCLC)	growth (NCI-H460 lung)	growth (HOP-92 NSCLC)	growth (NCI-H522 lung)	growth (A549/ATCC NSCLC)	growth (786-0 renal)	growth (COLO 205 colon)
CCC12OC(COc3ccccc3)CN1CCN2c1ccccc1 (stereo not given)	98.2% [100 µM]	93.8% [100 µM]	93.3% [100 µM]	98.9% [100 µM]	106% [100 µM]	96.9% [100 µM]	87.6% [100 µM]	94.1% [100 µM]	96.6% [100 µM]	118% [100 µM]
CCNc1ncnc2[nH]ncc12	114%	98.9%	96.1%	103%	106%	101%	113%	107%	105%	114%
CCOC(=O)C1(N)CCCCC1	96.8%	98.6%	107%	102%	112%	102%	96.8%	100%	101%	110%
C=C(C)COc1ccc(C(C)(C)C)cc1	108%	95.8%	102%	91.2%	104%	99.3%	90.8%	91.2%	101%	104%
CCOC(=O)c1ccc(NC(=O)Nc2nccs2)cc1	19.4%	19.9%	41.3%	20.6%	-44.2% (active)	-7.86% (active)	-43.5% (active)	10.6%	-7.93% (active)	-82.9% (active)
COC1OC(COC(C)=O)C(OC(C)=O)C(OC(C)=O)C1OC(C)=O (stereo not given)	98%	91.1%	101%	97.9%	115%	92.8%	71.9%	91.5%	98.8%	98.7%
COC(=O)c1ccc([N+](=O)[O-])c(C)c1	107%	102%	93.2%	98.5%	105%	90.4%	107%	107%	103%	111%
COC1=C(OC)C(=O)C(SC/C=C(\C)CCCC(C)CCCC(C)CCCC(C)C)=CC1=O (stereo not given)	14%	40.9%	67.4%	38.3%	2.16% (active)	-13.1% (active)	-6.14% (active)	17.8%	66%	94.4%
CS(=O)CC(=N\O)/C(CS(C)=O)=N\O (stereo not given)	106%	110%	98%	102%	111%	105%	96%	97.4%	99.2%	106%
CC(=O)CSc1ncnc2nc[nH]c12	106%	92.1%	115%	84.8%	98.4%	69.6%	72.8%	87.3%	91.7%	97.6%
NS(=O)(=O)c1cc(=O)[nH]c(=O)[nH]1	114%	109%	93.7%	107%	111%	172%	74.5%	115%	105%	117%
CC1CC(C)S(=O)(=O)C1 (stereo not given)	106%	105%	113%	115%	116%	120%	97.8%	92.6%	107%	108%
O=[N+]([O-])c1ccc2[nH]c(=S)n(/C=C(/c3ccc(Cl)cc3Cl)S(=O)(=O)Cc3ccc(Cl)cc3Cl)c2c1	96.2%	106%	100%	90.3%	108%	112%	88.6%	83.3%	94.6%	99%
CCN(C(C)=O)c1ccc([N+](=O)[O-])cc1	101%	99.3%	103%	95.4%	104%	98.7%	104%	91.8%	102%	110%
CC(C)OCC(CCl)OC(=O)Nc1ccccc1 (stereo not given)	93%	100%	99.4%	104%	105%	89.5%	98.4%	102%	100%	111%
CN=S(=O)(OCCCCCOS(=O)(=NC)c1ccc(C)cc1)c1ccc(C)cc1 (stereo not given)	89.1%	86%	101%	101%	55.7%	59.2%	116%	119%	99.3%	113%
COc1ccc(/C=C\C(=O)/C=C/c2ccc(OC)cc2)cc1	84.7%	81.4%	99.6%	95.4%	107%	109%	94.7%	102%	83.5%	107%
Cc1[nH]n(-c2ccccc2)c(=O)c1C=NC(=S)C(N)=S	98.1%	99.7%	110%	104%	107%	84%	86.2%	93.6%	104%	106%
Cc1ccc(Cc2ccc(C)cc2)cc1	106%	100%	98.3%	98.1%	111%	97.5%	95.3%	102%	96.1%	107%
Cc1ccc2nc(-c3ccc(N=Cc4ccccc4O)cc3)sc2c1	84.4%	70.7%	82.8%	77.9%	104%	78.1%	61.3%	71.9%	77.5%	140%

Structure (SMILES)	growth (NCI-H23 lung)	growth (NCI-H226 lung)	growth (NCI-H322M lung)	growth (HOP-62 NSCLC)	growth (NCI-H460 lung)	growth (HOP-92 NSCLC)	growth (NCI-H522 lung)	growth (A549/ATCC NSCLC)	growth (786-0 renal)	growth (COLO 205 colon)
O=C(O)Cc1ccccn1	102%	102%	102%	109%	108%	99.1%	100%	106%	102%	97.8%
C=C1CC2(OC1=O)C(=O)N(C)c1ccc(I)cc12 (stereo not given)	-62.6% (active)	-37.3% (active)	50.6%	58.9%	-57% (active)	-95.7% (active)	-56.9% (active)	-19.3% (active)	-71.5% (active)	-84.2% (active)
CCN(C(=O)Nc1ccccc1Cl)c1ccccc1	101%	107%	109%	111%	108%	101%	106%	100%	112%	113%
Nc1ccccc1SC1CC(=O)N(c2ccc(Cl)c(Cl)c2)C1=O (stereo not given)	104%	106%	128%	96.6%	117%	101%	117%	99.9%	93.9%	127%
C=C1C(=O)C2CCN1CC2	102%	101%	99.5%	101%	104%	104%	-53.8% (active)	97%	96.2%	102%
Nc1nc(N)nc(N2CCCCC2)n1	107%	103%	94.4%	104%	103%	96.6%	100%	104%	102%	108%
Cc1cccc(C)c1NC(=S)/N=C\c1c(O)[nH]c(=O)[nH]c1=O	104%	100%	98.5%	87.7%	105%	102%	86.4%	79.4%	101%	103%
O=C(O)CCCCCNC(=O)OCc1ccccc1	102%	105%	95.1%	101%	101%	92.3%	107%	100%	102%	99%
Cc1cccc2ccccc12	104%	97%	103%	102%	104%	100%	97.3%	96.9%	97.9%	117%
COC(=O)C1(CC(C)=O)NC(=S)NC(=O)C1C#N (stereo not given)	99.5%	108%	108%	104%	134%	102%	98.6%	106%	105%	117%
COC1(OC)C2(Cl)C(Cl)=C(Cl)C1(Cl)C1COCC12 (stereo not given)	109%	93.6%	104%	96.5%	86.8%	105%	79.5%	64%	104%	113%
COc1ccc(C(=O)C(=O)c2ccccc2)cc1	94%	91.9%	93.8%	102%	104%	90.7%	97.2%	104%	103%	112%
CCNC(=O)Oc1ccc[nH]c1=O	105%	115%	102%	102%	102%	94%	88.4%	91.8%	100%	117%
Cc1ccc(C2CCCCC2)cc1Br	105%	97.7%	99.2%	91.3%	108%	95%	91.3%	89.4%	96.4%	101%
O=S1(=O)c2ccccc2Oc2ccccc21	104%	100%	101%	93.4%	99%	90.4%	78.2%	95.4%	99.9%	109%
OCCNc1ccccc1	95.6%	97.7%	104%	105%	106%	92.7%	99.5%	103%	99.9%	107%
CCc1ccccc1C(=O)N(CC)CC	103%	95.4%	105%	103%	104%	107%	105%	97.1%	101%	111%
O=C(O)c1cc(I)ccc1O	103%	99%	95.7%	100%	108%	121%	111%	93.3%	107%	127%
Nc1ncnc(Nc2ccc(C(F)(F)F)cc2)n1	100%	103%	102%	103%	106%	76.7%	98.5%	93.6%	97.7%	108%
